Source: PubChem BioAssay (National Center for Advancing Translational Sciences (NCATS))
Sampled rows, rich in hits. Any-hit rate of the full collection: about 11%.
AMA1-RON2 inh: AMA1-RON2 (P. falciparum) interaction inhibition. AlphaScreen AMA1-biotinylated RON2 peptide binding. Potency, µM (doses to about 58.2 µM), hits mostly inhibitors. hit rate 0.2% among 360,000. AID 720542; also: nearly all actives have a fitted effect of over 45% in size
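AMA1 (3D7) with his tag at 25 nM final met compounds first, then biotinylated RON2 peptide at 25 nM; detection used donor plus acceptor beads, 10 µg/mL apiece, read by AlphaScreen after 30 min at room temperature.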
Pf growth 48h: inhibits P. falciparum growth in the first generation, 48 h | Potency, µM (highest dose often 28.7 µM), usual class: inhibitors | P. falciparum luciferase growth in erythrocytes, 48 h | hit rate 5.9% among 310,000
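Erythrocytes infected with P. falciparum carrying an integrated firefly luciferase reporter (2% hematocrit, 0.1% parasitemia final) were exposed to compounds in RPMI 1640 with 0.5% Albumax at 37 C, 5% CO2. Growth inhibition was scored as reduced luminescence.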
HCV inhibitor: HCV inhibition. Huh7.5.1 HCVcc-Cre infection, luciferase reporter, 44 h. Potency, µM (highest dose often 41.8 µM), hits mostly inhibitors. hit rate 3.4% among 340,000. AID 651820
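Luciferase read-out (15 sec integration) after a 15 min room-temperature substrate step quantifies HCVcc-Cre infection. Cells, 1,000 per well, had compound added 4 h post-plating, then virus at ~0.5 moi, and were cultured 44 h.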
Pf growth 96h: P. falciparum growth inhibition at 96 hour, primary screen for plastid delayed-death inhibitors | AID 504834 | P. falciparum luciferase reporter growth, 96 h | hit rate 6.9% among 320,000 | Potency, µM (top dose mostly 28.7 µM), actives largely listed as inhibitors
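Compounds incubated with erythrocytes infected by luciferase-expressing P. falciparum (2% hematocrit, 0.05% parasitemia final) for 96 hours, 37 C in 5% CO2. Growth inhibition scored as decreased luciferase luminescence.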
Numbers stand for hits; i = inactive; ? = inconclusive; nt = no result shown; [ ] = dose if it differs, or a comment. Calls follow the shape of the dose curve; as a rule, active = well fitted curve in the direction sought with a large enough effect; inconclusive = small, poorly fitted or top-dose-only effect, or another doubt; inactive = no such curve, though single readings can be large; an effect the other way counts as inactive or inconclusive.

SMILES | AMA1-RON2 inh | Pf growth 48h | HCV inhibitor | Pf growth 96h
CC1CCN(c2nc3nonc3nc2N2CCC(C)CC2)CC1 | i | i | i | i
COc1ccccc1CC(=O)Nc1ccc2c(c1)OC1(CCCC1)O2 | i | nt | 12.6µM | nt
COc1ccc(NS(=O)(=O)c2cc(NC(=O)CC(C)(C)C)ccc2N2CCCC2)cc1 | i | 10µM | i | 13µM
CCc1nnc(NC(=O)CSc2nnc(-c3ccccc3NC(=O)c3ccccc3)o2)s1 | i | i | 11.2µM | ?
Cc1cc2nc(/N=C(\N)NC(=O)C(C)C)nc(C)c2cc1C | i | 2.6µM | 11µM | 2.6µM
Cc1ccccc1Nc1c(-c2ccccn2)nc2ccccn12 | i | 2.6µM | ? | i
Cn1c(-c2ccc[nH]c2=O)nc2cc(Cl)ccc21 | i | ? | i | i
COc1cc(OC)cc(-c2nnc(NC(=O)c3ccc4c(c3)OCCO4)o2)c1 | i | i | i | ?
COc1ccc(N(C)S(=O)(=O)c2cccc(C(=O)NCC(c3ccco3)N3CCCC3)c2)cc1 (stereo not given) | i | 9.28µM | ? | ?
CCOC(=O)NN=C1c2ccccc2-c2ccccc21 | i | i | ? | 10µM
COn1c(SCc2ccccc2)nc2ccccc2c1=O | i | ? | i | ?
CC1CCCN(S(=O)(=O)c2ccc(S(=O)(=O)N3CCCN(Cc4ccccc4)C3)cc2)C1 (stereo not given) | i | nt | ? | nt
CCN(CC)C(=O)c1cccc(-c2csc(C(C)(O)c3ccncc3)n2)c1 (stereo not given) | i | nt | nt | nt
Cc1ccc(CS(=O)(=O)CCC(=O)NCCc2ccccc2)cc1 | i | i | 5.6µM | i
Cc1noc2ncnc(Sc3ccc(Br)cc3)c12 | i | ? | 32µM | ?
Cc1ccc(C(=O)N2CCN(c3ccc(F)cc3)CC2)cc1S(=O)(=O)N1CCCCC1 | i | ? | nt | 9.3µM
Cc1ccc(N(Cc2ccccc2)C(=O)c2cc(S(=O)(=O)N3CCOCC3)ccc2Cl)cc1 | i | ? | ? | 13.1µM
COc1ccc(C2N=C(c3ccccc3)NC(c3ccccc3)=N2)cc1 | i | i | i | i
CCc1c(C)nc(SC(C(=O)O)c2ccccc2)c(C#N)c1C (stereo not given) | i | i | i | ?
CCOC(=O)c1cn(Cc2ccc(C)cc2)c2cc(F)ccc2c1=O | i | ? | i | ?
Cc1ccc(-c2noc(C3CCCN(C(=O)C4CCCCC4)C3)n2)o1 (stereo not given) | i | nt | i | 1µM
CC(C)(C)NC(=O)C(c1ccccc1F)n1c(=O)c(-c2ccccc2)nc2ccccc21 (stereo not given) | i | nt | nt | nt
CCOC(=O)C1(Cc2ccccc2)CCCN(Cc2cccc(C(C)=O)c2)C1 (stereo not given) | i | ? | i | i
CCOc1ccc2oc(C(=O)N(Cc3nnc(-c4ccccc4Cl)o3)C3CC3)c(C)c2c1 | i | 12µM | ? | 8.3µM
Cc1ccc2nc3c(cc2c1)c(NC(=O)C(C)(C)C)nn3CC(C)C | i | 13.1µM | ? | 1.04µM
SMILES | AMA1-RON2 inh | Pf growth 48h | HCV inhibitor | Pf growth 96h
O=C(NC1CCN(Cc2ccccc2)CC1)c1cccc(S(=O)(=O)Nc2ccc(SC(F)F)cc2)c1 | i | nt | 2.8µM | nt
CC(C)CCN=Cc1c(O)n(-c2ccccc2)c(=O)c2ccccc12 | i | nt | i | ?
N#Cc1nc2ccccc2n1OCc1ccccc1 | i | nt | nt | nt
CCOC(=O)C1=C(C)N=c2s/c(=C/c3ccc(OCC(=O)O)cc3)c(=O)n2C1c1ccc(F)cc1 (stereo not given) | i | 3.3µM | i | ?
CCC1CCCCN1S(=O)(=O)c1ccc(NC(=O)c2cccs2)cc1 (stereo not given) | i | 2.3µM | ? | i
Cc1cc2cc3c(cc2nc1SCC(=O)N1c2ccccc2CC1C)OCO3 (stereo not given) | i | ? | 3.98µM | ?
Cc1ccc(-c2csc(NCCn3c(-c4ccncc4)nc4ccccc43)n2)cc1 | i | i | ? | i
COc1cc(NC(=O)c2ccc(S(=O)(=O)N(C)c3ccccc3)cc2)cc(OC)c1 | i | nt | 11µM | nt
COc1ccc(CC(=O)Nc2ccccc2C(=O)NCCc2ccccc2)cc1 | i | ? | ? | 12µM
Cc1ccc(C[n+]2ccccc2)cc1 | i | 9.3µM | 4.5µM | ?
N#Cc1nc(Nc2cc(F)cc(F)c2)c2ncn(CC(F)F)c2n1 | nt | ? | nt | 0.294µM
CCOC(=O)NCCc1c(C)nc2c(c(C)nn2C(C)(C)C)c1C | i | nt | ? | 0.165µM
O=C(NC1CCCCC1)NC1CC2CCCC(C1)N2C1CCCC1 (stereo not given) | i | i | i | 13µM
COCCN1C(=O)CCC1(C)C(=O)NC1CCCC1 (stereo not given) | i | nt | nt | nt
C[C@H]1CN=C(N(C)C)N1CCC1CCCCC1 | i | ? | i | i
COc1cc(NC(=O)c2cccc(C)c2)c(OC)cc1NC(=O)CN1CCCCC1 | i | i | ? | i
COc1ccc(C(=O)Nc2ccc(NC(=O)c3cccc(OC)c3)cn2)cc1 | i | ? | ? | i
S=c1[nH]c(-c2ccccc2)cn1/N=C/c1ccc(Br)cc1 | i | ? | i | ?
CCc1noc(C)c1C(=O)Nc1nc(-c2ccc(Cl)cc2Cl)cs1 | i | i | 10µM | i
O=C(NCc1ccc(F)cc1)c1cccc2c1C(=O)c1ccc(N3CCC(Cc4ccccc4)CC3)cc1S2(=O)=O | i | nt | ? | nt
Cc1ccc2nc3c(cc2c1)c(NC(=O)c1ccco1)nn3CC(C)C | i | ? | ? | ?
OCCn1nc(-c2ccccc2)cc1-c1ccccc1 | i | i | i | ?
O=C(NCc1cccc(C(F)(F)F)c1)N1CCN(C(=O)c2ccccc2)CC1 | i[11.6 µM] | nt | i | nt
Cc1ccc(/C(O)=C2/C(=O)C(=O)N(CCN3CCOCC3)C2c2cccnc2)cc1 (stereo not given) | i | i | i | ?
CCC(C)(C)n1nnnc1CN1CCC(NC(=O)c2ccc(Br)cc2)CC1 | i | ? | ? | 4.1µM
SMILES | AMA1-RON2 inh | Pf growth 48h | HCV inhibitor | Pf growth 96h
N=C1C(c2ccccc2)=C(O)CN1c1cccc(S(N)(=O)=O)c1 | i | i | i | i
Nc1ncc(Br)cc1S(=O)(=O)NCCC(=O)N1CCN(c2ccccn2)CC1 | i | 12µM | i | i
CC(C)C(OC(=O)CCC(=O)Nc1nccs1)C(=O)NC1CCCCC1 (stereo not given) | i | i | i | i
COc1cc(NC(=O)c2ccc(NS(=O)(=O)c3c(C)noc3C)cc2)cc(OC)c1 | i | ? | i | 0.33µM
O=S(=O)(Nc1ccccc1Br)c1cccc2cccnc12 | i | nt | nt | nt
O=C(CC1NCCc2ccccc21)Nc1ccccc1 (stereo not given) | i | i | i | i
Cc1ccc(CCNC(=O)c2cc(S(=O)(=O)N3CCOCC3)cn2C)cc1 | i | i | i | i
COc1ccc(NS(=O)(=O)c2cc(N/C(=N\S(=O)(=O)c3ccccc3)c3ccc(F)cc3)ccc2Cl)cc1 | i | ? | ? | 10µM
Cc1ccccc1C(=O)NC1CCN(CC(=O)NCc2ccccc2)CC1 | i | i | i | i
Cc1cc(=O)oc2cc(OCC(=O)N/N=C/c3ccccc3O)ccc12 | i | i | i | 9.28µM
Fc1ccc(Nc2ncnc3sccc23)cc1 | i | i | i | i
